# Most compounds without a hit are left out; they make up all but 1.7% or so of the library.
# GLP1R ag: GLP-1 receptor (human) agonism. P43220. HEK293 GLP-1R CRE-luciferase, luminescence, 4-6 h; cells express a hypersensitive GLP-1R form. Potency, µM (doses to about 45.6 µM), actives largely listed as activators. 0.007% of 380,000 active
# PTHR1 ag: activates the human parathyroid hormone receptor PTHR1; HEK293 GP2 PTHR1 cells, GloSensor cAMP luminescence, 1 h; Potency, µM (top dose mostly 115 µM), usual class: activators; 0.075% of 410,000 active; AID 743266; note: nearly all actives have a fitted effect of over 55% in size
# Target sequence (Q03431 whole entry, looked up): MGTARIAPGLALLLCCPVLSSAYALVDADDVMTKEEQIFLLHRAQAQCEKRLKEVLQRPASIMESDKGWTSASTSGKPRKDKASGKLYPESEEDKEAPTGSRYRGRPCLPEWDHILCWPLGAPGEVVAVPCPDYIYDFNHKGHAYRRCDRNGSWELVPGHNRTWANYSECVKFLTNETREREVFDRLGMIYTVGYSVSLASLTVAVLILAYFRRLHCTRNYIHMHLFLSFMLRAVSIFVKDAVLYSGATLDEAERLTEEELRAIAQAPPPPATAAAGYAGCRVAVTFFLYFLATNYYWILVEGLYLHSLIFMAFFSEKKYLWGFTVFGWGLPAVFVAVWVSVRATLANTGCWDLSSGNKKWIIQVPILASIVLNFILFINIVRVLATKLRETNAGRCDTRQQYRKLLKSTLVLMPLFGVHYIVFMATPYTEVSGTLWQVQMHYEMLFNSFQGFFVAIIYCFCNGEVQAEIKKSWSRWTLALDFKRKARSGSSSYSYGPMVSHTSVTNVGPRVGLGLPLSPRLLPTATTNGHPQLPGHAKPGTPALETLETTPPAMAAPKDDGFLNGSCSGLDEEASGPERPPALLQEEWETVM
#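 HEK-293-derived GP2 cells expressing PTHR1 and a GloSensor cAMP reporter, 3,000/well, plated overnight, given luciferin plus IBMX (each 0.5 mM as added) for 1 h at 37 °C, then compound for 1 h at 37 °C. Luminescence was read after 15 min at room temperature.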
# GLP1R cytotox: cytotoxic in the GLP-1 receptor inverse agonist counter-screen | HEK293 cAMP-luciferase reporter cells, luminescence, 24 h | Potency, µM (top dose mostly 38.3 µM), hits mostly inhibitors | 0.13% of 410,000 active | AID 624418;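 note: loss of luciferase light is scored as toxicity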
#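 Cells in DMEM/10% Nu serum/1% pen-strep, 1536-well format. Pre-incubated 12 h, dosed with 23 nL compound, incubated a further 24 h. Luciferase detection, 12 min at room temp, luminescence.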
# GLP-1R inv ag: acts as inverse agonist at human GLP-1 receptor. P43220. HEK293 GLP-1R CRE-luciferase, luminescence, 24 h; GLP-1R form is constitutively active. Potency, µM (highest dose often 38.3 µM), hits mostly inhibitors. 1.6% of 410,000 active. AID 624417; note: nearly all actives have a fitted effect of over 55% in size
#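 Luminescence readout: a drop in cAMP-driven luciferase signal flags inverse agonism at a constitutively active GLP-1R stably expressed in HEK293. Compound exposure lasted 24 hr at 37 deg C, 5% CO2.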
# Hits are given with their value; - = inactive; ? = inconclusive; . = no result shown. Calls come from the whole dose curve; as a rule, active = well fitted curve in the direction sought with a large enough effect; inconclusive = small, poorly fitted or top-dose-only effect, or another doubt; inactive = no such curve, though single readings can be large; an effect the other way counts as inactive or inconclusive.
SMILES,GLP1R ag,PTHR1 ag,GLP1R cytotox,GLP-1R inv ag
CCCCNC(=S)N1CCN(C(c2ccccc2)c2ccccc2)CC1,-,-,-,8.9µM
CC1(C)C2CCC1(C)C(NC(=O)/C=C/c1ccccc1)C2 (stereo not given),-,-,-,7.1µM
Cc1ccc(CC(C)(O)CC(C)(O)Cc2ccc(C)cc2)cc1 (stereo not given),-,-,-,10µM
Cc1ccc(OCc2nnc(SCC(=O)c3cccs3)n2-c2ccccc2)cc1C,-,-,-,10µM
CCOC(=O)C(C)N1C(=O)S/C(=C/c2cc(C)n(-c3ccccn3)c2C)C1=O (stereo not given),-,-,-,10µM
CCOc1ccc(/C=N/NC(=O)Cc2csc(Nc3cccc(C(F)(F)F)c3)n2)cc1,-,-,-,2.24µM
O=C(N/N=C/c1cccc2ccccc12)c1ccncc1,-,-,-,-
Cc1cc(C)c(/C=C/c2onc(C)c2S(=O)(=O)N2CCC(C(=O)N3CCN(c4ccccc4)CC3)CC2)c(C)c1,.,-,-,-
COc1ccc(N2C(=O)C(CN3CCCCC3)C2c2ccccc2)cc1 (stereo not given),-,-,-,?
COc1ccc(N2CCN(S(=O)(=O)CCNC(=O)Cc3ccc(-c4ccccc4)cc3)CC2)cc1,.,28µM,-,-
Cc1cc2cc(CCNC(=O)C(=O)c3c[nH]c4ccccc34)c(=O)[nH]c2cc1C,-,-,-,10µM
CCN(CC)S(=O)(=O)c1ccc2c(c1)N(CC(=O)Nc1ccc(OC)cc1)C(=O)CS2,.,-,-,-
O=C(NC(=S)N1CCN(c2c(Cl)cccc2[N+](=O)[O-])CC1)c1cccs1,-,-,7.08µM,-
CC(C)c1ccccc1NC(=O)Nc1nc(C(N)Cc2ccc(C(F)(F)F)cc2)cs1 (stereo not given),-,-,?,12.6µM
O=C(N/C(=C\c1ccccc1)C(=O)N1CCCCC1)c1ccc(Br)o1,-,-,-,10µM
CCc1ccc(CNC(=O)C(C)n2ccc3cc(S(=O)(=O)N4CCCCCC4)ccc32)cc1 (stereo not given),.,-,-,10µM
Cn1cnnc1Sc1ccc(C(F)(F)F)cc1[N+](=O)[O-],-,-,-,6.3µM
Cc1ccccc1C1C=C(c2ccc(Cl)cc2)Nc2nnnn21 (stereo not given),.,-,-,-
COc1ccc(CNC(=O)c2ccc(NC(=O)N3CCCCc4ccccc43)cc2)c(OC)c1,.,-,-,11µM
C[C@@H](C(=O)O)c1ccc(C2CCCCC2)c2ccccc12,-,.,.,.
Cc1cc(CC(C)C)n(-c2nc3ccccc3c(=O)n2OCc2ccccc2)n1,-,-,-,7.08µM
CCc1ccc(-n2c(N3CCN(c4ccc(F)cc4)CC3)nc3ccccc3c2=O)cc1,.,-,-,11µM
CCCn1c(=O)c2sccc2n2c(CCCC(=O)N3CCN(c4ccccc4)CC3)nnc12,.,-,-,-
COc1ccc(-c2cc3nc(-c4ccccc4)cc(N4CCCC(O)C4)n3n2)cc1 (stereo not given),-,-,-,?
Cc1onc(-c2ccc3c(c2)OCO3)c1-c1ccc2[nH]ccc2c1,-,-,?,8.9µM
SMILES,GLP1R ag,PTHR1 ag,GLP1R cytotox,GLP-1R inv ag
COC(=O)c1cn(NC(=O)c2cc([N+](=O)[O-])ccc2F)c(=O)c2ccccc12,-,-,-,1.58µM
Cc1ccc(-c2cc(C(=O)Nc3ccc(S(=O)(=O)N4CC(C)OC(C)C4)cc3)[nH]n2)c(O)c1 (stereo not given),-,-,-,1.1µM
COc1cccc(CN(C)C(=O)CCN(c2ccccc2)S(=O)(=O)c2ccc(C)cc2)c1OC,-,-,-,8.91µM
COc1ccc(C(=O)c2cn(CC(=O)Nc3ccc4c(c3)OCCO4)c3ccc(OC)cc3c2=O)cc1,-,-,-,-
O=C(NNc1ccc([N+](=O)[O-])cc1[N+](=O)[O-])c1ccco1,-,-,10µM,-
O=Cc1cn(CCC(=O)O)nc1-c1cccc(Br)c1,-,-,-,-
Cc1cccc(Oc2ccc(S(=O)(=O)N3CCCCC3)cc2NC(=O)C2=COCCO2)c1,-,-,-,10µM
COc1ccc(CNC(=O)CCc2ccc(S(=O)(=O)N3CCCCCC3)cc2)cc1,-,-,-,-
CCn1cc(CN2CCCC(C(=O)c3ccc(-c4ccccc4)cc3)C2)cn1 (stereo not given),-,-,-,8.91µM
CC(C)c1ccc(NC(=O)CN2C(=O)COc3ccc(S(=O)(=O)N4CCCCC4)cc32)cc1,.,-,-,?
O=C(NCC(c1ccco1)N1CCN(c2ccc(F)cc2)CC1)OCc1ccccc1 (stereo not given),-,-,-,3.5µM
S=C(Nc1ccc(Cl)cc1)NC1CC2CCC(C1)N2Cc1ccccc1 (stereo not given),-,-,-,7.1µM
CC(C)c1ccc(NC2CCCN(C(=O)CCN3CCCC3=O)C2)cc1 (stereo not given),-,-,-,-
CCOc1ccc(NC(=O)N2CC(C)OC(C)C2)cc1 (stereo not given),-,-,-,-
CCOc1ccc2nc(N3CCCC(C(=O)Nc4cc(Cl)c(OC)cc4OC)C3)sc2c1 (stereo not given),.,-,-,-
Cc1ccc(NC(=O)c2oc3ccc(S(=O)(=O)N4CCC5(CC4)OCCO5)cc3c2C)c(C)c1,.,-,-,?
CN(C)C(=O)CSc1cccc2cccnc12,-,-,2.5µM,2.8µM
CCOc1ccc(NC(=O)C2CCCN(c3nn4cc(-c5ccc(OC)cc5)nc4s3)C2)cc1 (stereo not given),.,-,-,-
c1cc2cc(-c3c(-c4ccc5c(c4)OCO5)noc3-c3ccsc3)ccc2[nH]1,-,-,-,?
COc1ccc(-c2cn3nc(N4CCC(C(=O)Nc5ccccc5OC)CC4)sc3n2)cc1,.,-,-,-
COc1ccccc1NC(=S)NCC1CCCCC1,-,-,?,10µM
OCC1OC(n2ccc3c2ncn2ncnc32)C(O)C1O (stereo not given),-,-,-,7.9µM
Cc1cc(F)ccc1Nc1nc2ccc(Cl)cc2n2cnnc12,.,-,-,-
CC(C)c1ccc(NC(=O)c2cc(S(=O)(=O)N(C)C3CCCCC3)ccc2F)cc1,.,-,-,10µM
Cc1cccc(CC(=O)Nc2ccc3nc(N4CCC(C)CC4)cc(C)c3c2)c1,-,-,-,-
Cc1cccc(OCCCCn2c(C3CC(=O)N(c4ccccc4Cl)C3)nc3ccccc32)c1 (stereo not given),.,-,-,-
C=CCOC(=O)C(C#N)c1nc2ccccc2nc1N1CCC(C(=O)OCC)CC1 (stereo not given),-,-,-,6.3µM

# High-throughput results as filed in PubChem.
